# ± gives the standard deviation of the averaged measurements.
# Experiments:
# [1] = test system: E18 rat cortical neuron-glia co-culture; assay: fiber score / MBP score (myelination specific beyond OL differentiation) (ratio); higher = more myelination-specific MBP alignment; conditions: treatment time: 8 days (DIV5-DIV13)
# Method in brief: (§1)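 Primary E18 rat cortical co-cultures (papain-dissociated, 20,000 cells/well on poly-d-lysine/laminin 96-well plates) received library compounds at 1 or 5 µM in myelination medium from DIV5 to DIV13. Cells were fixed in 4 % paraformaldehyde and immunostained for MBP and Olig2 with DAPI, and four 10X fields per well in duplicate wells were analysed. The read-out is fiber score (continuous MBP fiber length per Olig2+ nucleus) divided by MBP score (thresholded MBP area × intensity per Olig2+ nucleus).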
# [2] = test system: E18 rat cortical neuron-glia co-culture; assay: myelination (MBP fiber length per Olig2+ nucleus), % of 1 µM DAPT response (DMSO = 0) (% of DAPT); higher = more myelination, active = 50 or more; conditions: treatment time: 8 days (DIV5-DIV13)
# Method in brief: as §1, with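 “Myelination was continuous straight” for “The read-out is fiber score (continuous”, “nucleus, normalised to 0.1 % DMSO (0) and a 1 µM positive control (100).” for “nucleus) divided by MBP score (thresholded MBP area × intensity per Olig2+ nucleus).”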
SMILES,fiber score / MBP score ([1]; 1 µM),fiber score / MBP score ([1]; 5 µM),myelination ([2]; 1 µM),myelination ([2]; 5 µM)
CNCC[C@H](Oc1cccc2ccccc12)c1cccs1 [Duloxetine],0.73 ± 0.064,0.881 ± 0.45,-25.8 (inactive),-33.2 (inactive)
NC(Cc1cc(I)c(Oc2cc(I)c(O)c(I)c2)c(I)c1)C(=O)O (configuration not stated) [Thyroxine],0.768,1.19,-4.45 (inactive),32 (inactive)
CC(=O)OCC(=O)[C@@]1(O)CC[C@H]2[C@@H]3C[C@H](C)C4=CC(=O)C=C[C@]4(C)[C@H]3[C@@H](O)C[C@@]21C [Methylprednisolone acetate],0.468,0.413,-10.5 (inactive),-15.1 (inactive)
CCCCC(=O)O[C@H]1CC[C@H]2[C@@H]3CCc4cc(O)ccc4[C@H]3CC[C@]12C [Estradiol valerate],1.07,1.04,1.8 (inactive),11.9 (inactive)
Fc1cncnc1 [5-fluoropyrimidine],0.595,0.899,-17.3 (inactive),4.98 (inactive)
CCN(CC)CCOC(=O)C1(C2CCCCC2)CCCCC1 [Dicyclomine],0.616,0.288,-14.3 (inactive),-24.6 (inactive)
CN(CCOc1ccc(NS(C)(=O)=O)cc1)CCc1ccc(NS(C)(=O)=O)cc1 [Dofetilide],1.2,0.728,10.4 (inactive),-13.2 (inactive)
CCn1cc(C(=O)O)c(=O)c2cc(F)c(N3CCN(C)CC3)cc21 [Pefloxacin],1,0.8,-8.57 (inactive),-12.3 (inactive)
NS(=O)(=O)c1cc2c(cc1Cl)NCNS2(=O)=O [Hydrochlorothiazide],0.749,0.819,-8.91 (inactive),-12.5 (inactive)
COc1ccc2c3c1O[C@H]1C[C@@H](O)C=C[C@@]31CCN(C)C2 [Galantamine],0.69,0.673,-60.3 (inactive),-40.7 (inactive)
O=C(O)Cc1ccccc1Nc1c(Cl)cccc1Cl [Diclofenac],0.824,0.883,-25.4 (inactive),-15.6 (inactive)
COc1c(N2CCNC(C)C2)c(F)cc2c(=O)c(C(=O)O)cn(C3CC3)c12 (configuration not stated) [Gatifloxacin],0.508,0.609,-17 (inactive),-14.2 (inactive)
CCOC(=O)CCC(=O)O[C@H]1[C@H](O[C@@H]2[C@@H](C)[C@H](O[C@H]3C[C@@](C)(OC)[C@@H](O)[C@H](C)O3)[C@@H](C)C(=O)O[C@H](CC)[C@@](C)(O)[C@H](O)[C@@H](C)C(=O)[C@H](C)C[C@@]2(C)O)O[C@H](C)C[C@@H]1N(C)C [Erythromycin Ethylsuccinate],0.639,0.642,-18 (inactive),-16.3 (inactive)

# Source: the supplement of paper PMC4840960
